The text below walks through data of PubChem BioAssay AID492998 (Southern Research Specialized Biocontainment Screening …, 2010).

The whole screen tested about 2,300 compounds, of which about 550 (24%) were called active. These entries were drawn from the full list. Potency and affinity values are given separately. Values without a mark were called inactive. No rule for the calls is given here.

A short description of the assay: Vero E6 cell cytotoxicity, dose response, cytotoxicity control for non-replicating M. tuberculosis project, secondary assay (AID 492998).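 Also: 100% = vehicle-treated cells and 0% = background wells.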 To be noted: series mostly up to 20 µM; viability: at the top concentration.
Take `O=S(=O)(c1ccc(Cl)c2ccccc12)N1CCCC1`: the “viability” value is 90.6%.
In the case of `c1ccc(-c2noc(CC3CCCCC3)n2)nc1`, the “viability” value was 93.4%.
The figure for `O=C(COc1ccc(Cl)cc1)Nc1ccc2[nH]ncc2c1` is 84.2%; for `CCOC(=O)C(C)Oc1ccc(OCc2ccccc2)cc1` (stereo not given) it is 85%; for `CC(C)c1ccc(OCC(=O)NCc2ccccc2)cc1` it is 98.7%.
The figure for `Cc1cccc(NC(=O)c2ccc(OC3CSC3)cc2)c1` is 95.8%.
As for `O=C(CCNc1ccc(Cl)cc1)c1cccs1`, the “viability” value is 93.9%.
The figure for `O=C(NNC(=O)c1cccs1)c1ccc(Br)o1` is 104%; for `Cc1ccc(CC(=O)N2CCN(c3ccc([N+](=O)[O-])cc3)CC2)cc1` it is 81.7%.
On to `O=[N+]([O-])c1ccc(CN2CCN(c3ccccc3)CC2)o1`, for which the “viability” value is 116%.
On to `O=C(c1cccs1)N1CCN(c2ccc(Cl)cc2)CC1`, for which the “viability” value was 98.4%.
On to `O=C(N/N=C/c1ccc([N+](=O)[O-])o1)c1ccc(NS(=O)(=O)c2cccs2)cc1`, for which the “viability” value is 86.5%.
Regarding `O=[N+]([O-])c1ccc(N2CCN(Cc3ccc([N+](=O)[O-])o3)CC2)cc1`, the “viability” value is 87%.
With `O=C1CCCC(O)=C1C=Nc1ccc2c(c1)oc1ccccc12`, the “viability” value is 88.5%.
Consider `CCCCCCOc1ccc(C(=O)O)cc1C#N`, for which the “viability” value was 92.4%.
Consider `CCC(=O)c1ccc(OC(=O)c2ccc(Br)o2)cc1`, for which the “viability” value is 94%.
`Cc1cccc2nc(CSc3nc4cc([N+](=O)[O-])ccc4s3)cn12`: the “viability” value is 97.2%.
The figure for `Cc1nc2scc(-c3ccccc3)c2c(=O)o1` is 102%; for `C=CCn1c(C)cc(C2=NNC(=NCc3ccccc3)SC2)c1C` it is 84.2%; for `Cc1ccc2c(c1)c1c3n2CCN=C3CCC1` it is 109%.
As for `CCNC(=O)COC(=O)c1ccc(-c2nc3ccccc3s2)s1`, the figure is 109%; as for `Cc1ccsc1/C=N/NC(=O)c1ccncc1`, 106%; as for `O=C(N/N=C/c1ccc[nH]1)c1ccncc1`, 103%.
Consider `O=C(N/N=C/c1cccc2nccnc12)c1ccncc1`, for which the “viability” value was 104%.
Consider `Cc1ccc(/C=N/NC(=O)c2ccncc2)o1`, for which the “viability” value is 100%.
As to `Clc1ccccc1CSc1nnc([C@@H]2CCCN2)o1`, the “viability” value was 98.8%.
For `Cc1cccc(Cc2cnc(NC(=O)C3=NCCN3)s2)c1`, the “viability” value was 85.1%.
Take `C=C[C@]1(C)C=C2CCC3[C@](C)(CCC[C@@]3(C)C(=O)O)C2CC1` (stereo not given in full): the “viability” value is 100%.
Turning to `S=C1NC2(CCCC2)N=C1c1ccccc1`, the “viability” value is 107%.
For `Cc1ccc(C)c(NC(=O)COC(=O)c2cc3ccccc3oc2=O)c1`, the “viability” value was 112%.
Consider `CN1CCC(O)(c2ccccc2)C(C(=O)c2ccccc2)C1` (stereo not given), for which the “viability” value is 70.1%.
The figure for `Cc1cccc(N2CCN(C(=O)Cn3sc4nc(C)cc(C)c4c3=O)CC2C)c1` (stereo not given) is 82.3%; for `CCCOC(=O)NC1CCS(=O)(=O)C1` (stereo not given) it is 93.6%; for `O=C(Nc1nnc(COc2ccc(Cl)cc2)s1)c1ccco1` it is 102%.
The figure for `O=C(Nc1ncccn1)c1ccc([N+](=O)[O-])o1` is 91.3%.
The figure for `O=C(CN1CCN(c2ccc([N+](=O)[O-])cc2)CC1)Nc1ccccn1` is 93.9%.
`Cc1csc(NC(=O)c2cc([N+](=O)[O-])cc([N+](=O)[O-])c2)n1`: the “viability” value was 90.4%.
On to `CC(C)(C)c1csc(NC(=O)c2ccccc2O)n1`, for which the “viability” value was 76.7%.
Consider `O=C(Nc1nccs1)c1ccc(COc2ccc(Cl)cc2)o1`, for which the “viability” value is 99.7%.
Regarding `Fc1cccc2sc(N3CCCC3)nc12`, the “viability” value was 102%.
For the compound `O=C(CCC1CCCC1)NCc1ccccn1`, the “viability” value is 95.9%.
With `CCN(CC)S(=O)(=O)c1ccc(C(=O)OCn2nnc3ccccc3c2=O)cc1`, the “viability” value is 102%.
The figure for `Nc1ccc(Br)c2cccnc12` is 78.7%; for `CCN(CC)c1ccc(-c2sc(Nc3ccccc3)n[n+]2-c2ccc(F)cc2)cc1` it is 94.7%; for `Cc1cc(C(=O)N/N=C/c2cccc(Cl)c2Cl)no1` it is 98.8%.
For `CSc1ccc(NC(=O)Nc2cccn(Cc3ccccc3)c2=O)cc1`, the “viability” value is 70%.
For the compound `CCN(CC)c1ccc(NC2CC(=O)N(CCc3ccc(OC)cc3)C2=O)cc1` (stereo not given), the “viability” value is 87%.
As for `CN1C(c2ccccc2)CC(=NO)CC1c1ccccc1` (stereo not given), the figure is 101%; as for `COc1ccc(-c2nnc(SCC(C)C)o2)cc1`, 97.1%; as for `COc1ccc(-c2nnc(NC(=O)C3=COCCO3)o2)cc1`, 98.6%.
Turning to `O=C(COc1ccccc1)Nc1nnc(-c2ccc3c(c2)CCCC3)o1`, the “viability” value was 108%.
As for `O=C(CNC(=O)c1ccc(Br)cc1)c1ccc(Br)cc1`, the figure is 102%; as for `COC(=O)COc1ccc(-c2ccc(F)cc2)cc1C=O`, 109%; as for `CC(=O)Nc1ccc(OC(=O)c2ccc(Br)c([N+](=O)[O-])c2)cc1`, 91.4%.
As for `CC(C)C1O/C(=N/C(=O)Nc2ccc(Cl)c(Cl)c2)NC1=O` (stereo not given), the figure is 99.6%; as for `COc1n[nH]c(C(=O)Nc2cc(F)ccc2C)c1[N+](=O)[O-]`, 86.7%.
As for `CC(C)(C)NC(=O)COC(=O)c1snc(C(=O)NC2CCCCC2)c1N`, the figure is 89.4%; as for `COc1ccc(NC(=O)COc2ccc3c(c2)CCC3)cc1`, 92.8%; as for `O=C(OCC(=O)c1c[nH]c2ccccc12)c1ccc([N+](=O)[O-])s1`, 97.2%.
Turning to `O=C(CN1CCOCC1)N/N=C/c1ccc(-c2ccc(Br)cc2)o1`, the “viability” value is 87%.
Consider `O=C(CCSc1nnc(-c2ccncc2)o1)Nc1cccc(Cl)c1`, for which the “viability” value was 106%.
For the compound `CCc1ccc(OCCCC(=O)Nc2nccs2)cc1`, the “viability” value is 102%.
The figure for `CSc1ccc(C(=O)C2CCCN(Cc3cc4ccccc4[nH]3)C2)cc1` (stereo not given) is 102%; for `COc1ccc(C(=O)C2CCCN(C(=O)c3ccc(CSC)o3)C2)cc1F` (stereo not given) it is 94.1%.
As for `O=C(CCS(=O)(=O)c1ccc(Cl)cc1)Oc1ccc2c(c1)OCO2`, the “viability” value is 111%.
For the compound `CC1=NN(C(=O)COc2ccccc2)C(O)(c2ccccc2)C1` (stereo not given), the “viability” value is 108%.
For `CC(Cc1cccs1)NC(=O)c1cccc(Cl)c1` (stereo not given), the “viability” value was 96.6%.
As to `CCc1ccc(NC(=O)C(=O)NNC(=O)c2cccc(OC)c2)cc1`, the “viability” value was 96.3%.
As for `Cc1ccc(C(=O)Oc2cccc(-n3cnnn3)c2)cc1`, the figure is 87.5%; as for `CCOC(=O)c1csc(-c2snnc2C)n1`, 99%.
Turning to `O=C(NNC1=C(C(=O)C(F)(F)F)CCC1)c1ccccc1Cl`, the “viability” value is 80.3%.
Take `N#CC1=C(N)Oc2n[nH]c(-c3cccnc3)c2C1c1ccc([N+](=O)[O-])o1` (stereo not given): the “viability” value was 99.4%.
`Cc1c(-c2ccc(Br)cc2)nc2ccccn12`: the “viability” value was 102%.
As to `Cc1ccc(-c2nc3ccccn3c2Nc2ccccc2)o1`, the “viability” value was 97.9%.
As for `CCOC(=O)c1c(C)nc2cc(C)ccn12`, the figure is 103%; as for `Cc1ccc(-c2nnc(NC3CCCC3)s2)cc1`, 98.6%; as for `FC(F)(F)c1ccc(-c2nnc(-c3cccnc3)o2)cc1`, 111%.
As for `CCOC(=O)c1ccc(N=CC2=C(O)CC(C)(C)CC2=O)cc1`, the figure is 118%; as for `O=C(c1nnc(-c2ccc(Cl)cc2)o1)C1CCCC1`, 88.8%.
For the compound `COc1ccc(CNC(=O)COC(=O)C2CC3C=CC2C3)cc1` (stereo not given), the “viability” value is 105%.
As for `CSc1ccc(COC(=O)CCS(=O)(=O)c2ccc(C)cc2)cc1`, the “viability” value was 110%.
As to `Cc1cc(OCCCn2ccnc2)ccc1C(C)C`, the “viability” value is 89.4%.
Consider `C=C1Cn2c(nnc2-c2ccc(Cl)cc2)S1`, for which the “viability” value is 106%.
For `Cc1cccc(OC(=O)c2ccc3nccnc3c2)c1`, the “viability” value was 95.6%.
As for `CCOC(=O)CN(C#N)c1nc(N(C)C)nc(N(C)C)n1`, the figure is 95%; as for `Cc1cc(OCCCCn2ccnc2)cc(C)c1Cl`, 81.2%.
As for `O=C(COC(=O)c1ccccc1Br)Nc1ccccc1F`, the “viability” value is 99.3%.
On to `O=C(NCc1ccc2c(c1)OCO2)c1ccc(Cl)s1`, for which the “viability” value was 108%.
With `Cc1cccc(Cn2ccc(NC(=O)c3ccc4c(c3)OCO4)n2)c1`, the “viability” value is 90.8%.
`CCc1ccc(NC(=O)COc2ccc3c(c2)OCO3)cc1`: the “viability” value was 93.2%.
Regarding `CCOC(=O)c1csc(COc2ccc(OC)cc2)n1`, the “viability” value was 112%.
With `CC1(c2nnc(Cc3ccccc3)o2)CC(c2ccccc2[N+](=O)[O-])=NO1` (stereo not given), the “viability” value was 93.6%.
Take `Cc1ccc(C(=O)Nc2nccs2)cc1`: the “viability” value was 97.7%.
For the compound `Cc1ccc(CNC(=O)c2cnccn2)cc1`, the “viability” value was 110%.
As for `CN1C(=O)CC(N2CCC(c3nc4ccccc4s3)CC2)C1=O` (stereo not given), the figure is 102%.
On to `O=C(CNC(=O)c1ccccc1F)OCc1csc(-c2ccccc2)n1`, for which the “viability” value was 90.8%.
In the case of `O=C(CCSc1ccc(Cl)cc1)NC1CCCC1`, the “viability” value is 98%.
On to `FC(F)c1nnc2ccc(Cl)nn12`, for which the “viability” value was 93.2%.
Turning to `Cc1ncsc1CCOC(=O)c1ccc([N+](=O)[O-])cc1`, the “viability” value is 89.9%.
Take `CN(C)S(=O)(=O)c1ccc(C(=O)Oc2ccccc2)cc1`: the “viability” value was 100%.
For the compound `CCOC(=O)c1c(-c2ccc(C)o2)csc1NC(=O)CN1CCCCC1`, the “viability” value was 79.5%.
Take `COc1ccc(OCC(=O)NNC(=O)c2ccccn2)cc1`: the “viability” value was 95.1%.
Regarding `O=C(Nc1ncccc1O)c1ccc(Oc2ccccc2)cc1`, the “viability” value is 91.3%.
Take `O=C(COc1ccc(Cl)cc1)NNC(=O)c1ccccn1`: the “viability” value was 71.8%.
Turning to `O=C(NNC(=O)C12CC3CC(CC(C3)C1)C2)c1cnccn1`, the “viability” value was 92.2%.
`COc1ccc(C(=O)N/N=C/c2cccc3cccnc23)cc1`: the “viability” value is 81.4%.
On to `O=C(N/N=C/c1ccc[nH]1)c1cccnc1`, for which the “viability” value was 94.2%.
As for `O=C(OCC(=O)C12CC3CC(CC(C3)C1)C2)c1ccccn1`, the figure is 103%; as for `O=C(NC(=S)NNC(=O)[C@H]1C[C@@H]1c1ccccc1)c1cccc(F)c1`, 76.5%; as for `COc1cccc2[nH]c3c(Cl)ncnc3c12`, 84.3%.
With `CC1CCCN(CCSc2ccc(Cl)cc2)C1` (stereo not given), the “viability” value is 92.3%.
Take `O=C(COc1ccc2ccccc2c1)Nc1ccncc1`: the “viability” value is 100%.
As for `O=C1C=CC(=O)N1N(c1ccccc1)c1ccccc1`, the figure is 111%.
Turning to `O=C(c1cccc2cccc(O)c12)N1CCCCC1`, the “viability” value is 99.4%.
For the compound `Cn1c(SCc2c(F)cccc2Cl)nc2c(c1=O)SCC2`, the “viability” value was 74.7%.
On to `Cc1cccc(NC(=O)CCSc2nnc(Cc3ccccc3)o2)c1`, for which the “viability” value is 102%.
As for `O=C(COC(=O)CCC(=O)c1ccc(F)cc1)Nc1ccc(F)cc1F`, the figure is 101%; as for `CC(/C=C/c1ccco1)=N/NC(=O)c1ccc(C)nc1`, 106%; as for `COc1ccc(OCC(=O)N/N=C2\CCc3ccccc32)cc1`, 102%.
On to `CCOc1ccccc1NC(=O)COn1nnc2ccc(Cl)cc21`, for which the “viability” value was 99.8%.
On to `COc1ccc(CN=C(C#N)C2=C(O)c3ccccc3C2=O)cc1`, for which the “viability” value was 91.6%.
For the compound `COc1cccc(NC(=O)c2ccc(C(=O)c3ccccc3)o2)c1`, the “viability” value was 95.3%.
As to `COc1cccc(NC(=O)c2cnc(SC)nc2)c1`, the “viability” value was 108%.
Take `C(#CCN1CCOCC1)COCc1ccccc1`: the “viability” value is 110%.
For the compound `O=c1cc(C(F)(F)F)[nH]c2c(C(F)(F)F)cccc12`, the “viability” value is 96.8%.

The viability is a read-out of living cells in per cent, often relative to untreated cells.
